# Screening results: PubChem BioAssay, Johns Hopkins Ion Channel Center
# KCNQ2 inh = rat KCNQ2 potassium channel inhibitors, primary screen, cell-based, CHO-K1, FluxOR thallium flux, B-score | AID 2156, 2009 | 20 min; stronger effect = lower value | B-score at 10 µM | Potassium voltage-gated channel subfamily KQT member 2 (Rattus norvegicus), O88943 | 1.1% of 310,000 active;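 active = fluorescence ratio B-score at most minus 3 library SDs, with starting brightness B-score within 2 library SDs, cut at about -5.5 in these data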
# KCNQ2 pot = potentiators of rat KCNQ2 potassium channel | Potassium voltage-gated channel subfamily KQT member 2 (Rattus norvegicus), O88943 | CHO-K1 KCNQ2, FluxOR thallium flux fluorescence; stronger effect = higher value | B-score at 10 µM | 0.54% of 310,000 active | AID 2239, 2010;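 active = fluorescence ratio B-score at least 3 SD of library B-scores, with initial fluorescence B-score within 3 of them, cut at about 5.3 in these data; same plate scores as AID 2156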;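 note: B-score of peak minus minimum over baseline fluorescence ratio after K+ and Tl+ stimulus; positive B-score means potentiation of KCNQ2 with more thallium influx and brighter signal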
# KCNQ2 block conf = rat KCNQ2 potassium channel inhibitors, confirmation, cell-based, thallium flux. activity change, negative = inhibition, % at 10 µM. shares compounds with KCNQ2 inh. 57% of 1,000 active. KCNQ2-expressing cells, inhibition; stronger effect = lower value
# KCNQ1 spec = human KCNQ1 channel inhibition, counter-screen for KCNQ2 inhibitor project, cell-based, FluxOR thallium flux | KCNQ1-expressing cells, FluxOR thallium flux fluorescence; stronger effect = lower value | activity change, negative = inhibition, % at 10 µM | 15% of 1,000 active | shares compounds with KCNQ2 inh;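 active = activity change at least 3 SD of negative controls below their mean in both duplicate wells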;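 note: CHO cells stably transfected with KCNQ1 and depolarized by potassium stimulus; peak minus minimum fluorescence over baseline after thallium addition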
# Target sequence (P51787 whole entry, looked up): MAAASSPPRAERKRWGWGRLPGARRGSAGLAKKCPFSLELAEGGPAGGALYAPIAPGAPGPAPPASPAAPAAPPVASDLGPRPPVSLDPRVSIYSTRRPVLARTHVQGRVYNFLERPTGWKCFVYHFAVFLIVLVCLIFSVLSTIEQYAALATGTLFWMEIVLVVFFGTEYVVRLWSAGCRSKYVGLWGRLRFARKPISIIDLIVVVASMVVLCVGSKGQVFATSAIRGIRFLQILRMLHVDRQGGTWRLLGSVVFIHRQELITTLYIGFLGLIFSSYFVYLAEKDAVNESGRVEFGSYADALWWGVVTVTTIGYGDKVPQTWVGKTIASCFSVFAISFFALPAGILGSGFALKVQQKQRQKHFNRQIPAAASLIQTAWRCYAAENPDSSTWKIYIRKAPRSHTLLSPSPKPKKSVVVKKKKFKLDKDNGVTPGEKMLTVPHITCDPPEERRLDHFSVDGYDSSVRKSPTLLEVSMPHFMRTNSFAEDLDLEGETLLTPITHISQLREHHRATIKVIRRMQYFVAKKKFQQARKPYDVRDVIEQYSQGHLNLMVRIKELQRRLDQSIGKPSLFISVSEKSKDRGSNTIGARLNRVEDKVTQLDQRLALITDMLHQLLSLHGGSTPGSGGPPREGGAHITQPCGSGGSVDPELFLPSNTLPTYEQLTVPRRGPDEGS
# CHO parental ctr = thallium flux change in parental CHO cells, counter-screen for KCNQ2 inhibitor project | shares compounds with KCNQ2 inh | stronger effect = lower value | activity change, % at 10 µM | 14% of 1,000 active | AID 493029, 2011
# KCNQ2 inh confirm = rat KCNQ2 channel inhibitors, confirmation, cell-based, automated patch clamp, single concentration; shares compounds with KCNQ2 inh; KCNQ2-expressing cells, automated patch clamp current; calls only at 10 µM; 49% of 550 active
# Hits are given with their value; – = inactive; · = not tested or not shown; + = active, no number. Shown are actives, neighbours in structure and some others; about 1.6% of the full set was active somewhere. Unless noted, the rule behind the calls is not given here.
SMILES,KCNQ2 inh,KCNQ2 pot,KCNQ2 block conf,KCNQ1 spec,CHO parental ctr,others
O=C(OCc1ccccc1)/C(=C/c1ccccc1Cl)NC(=O)c1ccco1,–,·,·,·,·,
CC(=O)N1CCCC1(C(=O)O)c1ccccc1 (stereo unspecified),–,–,·,·,·,
COc1cc(C(=O)COC(=O)C2CCN(c3ccc(C(F)(F)F)cn3)CC2)ccc1OC(F)F,-9.9,–,–,–,–,
O=C(NC1CCc2ccccc21)c1cc(COc2cncc(Cl)c2)on1 (stereo unspecified),–,·,·,·,·,
CCCC(=O)NCCc1nc2ccccc2n1CCC,–,–,·,·,·,
O=C(c1cc2ccccc2o1)N(Cc1ccco1)Cc1cccs1,-12,–,-41%,-40%,-32%,KCNQ2 inh confirm=–
CC(C)CN(C)Cc1c(C(=O)N2CCc3ccccc3C2)nc2ccc(Cl)cn12,-8.66,–,-32.5%,-38.0%,-25.0%,KCNQ2 inh confirm=+
COc1ccc(C2NC(=O)NC(C)=C2C(=O)OC2CCC(C)CC2)cc1 (stereo unspecified),–,·,·,·,·,
COc1ccc(C2C=C(C34CC5CC(CC(C5)C3)C4)NC(=S)N2)cc1 (stereo unspecified),–,·,·,·,·,
O=C(NCC(c1cccs1)N1CCOCC1)c1ccccc1NS(=O)(=O)c1cc([N+](=O)[O-])ccc1Cl (stereo unspecified),–,·,·,·,·,
Cc1ccccc1C(=O)NC(=S)NCCC1=CCCCC1,–,–,·,·,·,
CCn1c(O)c(N=Nc2ccc(Cl)c(C(=O)O)c2)c2ccccc21,–,–,·,·,·,
COc1cc(CO)cc(Br)c1OCc1cccnc1,–,·,·,·,·,
COc1cccc(CN(C)C(=O)c2sccc2-c2ccccc2)c1OC,–,·,·,·,·,
COc1ccccc1CC(=O)c1ccc(OCc2ccccc2)cc1,–,·,·,·,·,
Cc1ccc(C(C(=O)NCc2ccc(F)cc2)N(C(=O)c2csnn2)C2CC2)o1 (stereo unspecified),-8.72,–,-20.5%,–,–,KCNQ2 inh confirm=+
C=CCNc1nc(C)c(CNc2c(C)cc(C)cc2C)nc1C#N,–,–,·,·,·,
COc1ccc(-c2cc(C(=O)Nc3ccc(C(N)=O)cc3)c3ccccc3n2)cc1OC,–,·,·,·,·,
CCOC(=O)c1c(CSc2ccc(C)cc2)oc2ccc(O)cc12,–,–,·,·,·,
COC(=O)c1c(NC(=O)Cc2cccs2)sc2c1CCCC2,-8.4,–,-30%,–,–,KCNQ2 inh confirm=–
CCOc1cc(N2CCOCC2)c(OCC)cc1NS(=O)(=O)c1cc(NC(C)=O)ccc1OC,–,·,·,·,·,
CN(C)/C=C1/N=C(c2ccccc2)OC1=O,–,–,·,·,·,
CCOC(=O)c1ccccc1NS(=O)(=O)c1ccc(C)cc1,–,·,·,·,·,
Cc1ccc(NC(=S)NCc2ccc(S(N)(=O)=O)cc2)c(C)c1,–,–,·,·,·,
O=C1C[C@@H](c2ccccc2)Oc2cc(O)cc(O)c21,–,–,·,·,·,
SMILES,KCNQ2 inh,KCNQ2 pot,KCNQ2 block conf,KCNQ1 spec,CHO parental ctr,others
Cc1ccc(N(CC(=O)NC(C)(C)C)C(=O)CS(=O)CC(=O)Nc2ccc3c(c2)OCO3)cc1 (stereo unspecified),–,–,·,·,·,
COc1cccc(-c2nc(CS(=O)CC(=O)NC3CCCCC3)c(C)o2)c1 (stereo unspecified),–,–,·,·,·,
CCC(C)(C)n1nnnc1C(c1cccnc1)N1CCN(c2cccc(C(F)(F)F)c2)CC1 (stereo unspecified),–,·,·,·,·,
CS(=O)(=O)c1ccccc1-c1nnc(NC(=O)c2ccc3ncsc3c2)o1,–,·,·,·,·,
COC(=O)c1c(NC(=O)c2ccco2)sc2c1CCC2,–,·,·,·,·,
COc1ccc(S(=O)(=O)N2CCCCCC2)cc1C(=O)N(C)Cc1cccs1,–,–,·,·,·,
COc1ccc(NC(=S)N(Cc2ccccn2)Cc2ccccc2Cl)cc1,-7.9,–,–,–,–,
CN(C(=O)COC(=O)C1CCN(S(=O)(=O)c2ccc3c(c2)OCCO3)CC1)C1CCS(=O)(=O)C1 (stereo unspecified),–,–,·,·,·,
CN(CCc1nc2ccc(Cl)cc2[nH]1)Cc1nc(CC2CC2)no1,–,–,·,·,·,
NS(=O)(=O)c1cc(C(=O)N2CCc3ccccc32)c(Cl)cc1Cl,–,–,·,·,·,
CCOc1cc(CNc2cccc3ccccc23)cc(Br)c1OCC(=O)NC(C)(C)C,-6.8,–,–,–,–,
O=C(NCc1ccccc1)c1cccc(COc2ccc(Cl)cc2)c1,–,·,·,·,·,
O=C(N/N=C/c1ccccc1)c1sccc1OCc1ccc(F)cc1,-6.8,–,–,–,–,
CC1CCN(C(=O)CSc2nc3ccccc3c(=O)n2Cc2ccc3c(c2)OCO3)CC1,-7.3,–,–,–,–,
CN(CC(=O)Nc1ccc([N+](=O)[O-])cc1Br)Cc1c(F)cccc1Cl,-11.2,–,–,–,–,
Cc1ccsc1C(=O)NCCc1nnc2ccccn12,–,–,·,·,·,
N#CC1(c2ccccc2)CCCN1C(=O)c1ccc(Br)o1 (stereo unspecified),–,·,·,·,·,
CCOC(=O)/C(C#N)=C/c1c(N2CCN(CC)CC2)nc2c(C)cccn2c1=O,–,–,·,·,·,
Cc1ccc(-c2nc(-c3nccc4ccccc34)oc2-c2ccccc2)cc1,-9.2,–,-28%,–,–,KCNQ2 inh confirm=–
c1ccc(C(NCCNC(c2ccccc2)c2ccccc2)c2ccccc2)cc1,-7.2,–,-28%,–,–,KCNQ2 inh confirm=–
CCCN(CCC)CCNC(=O)c1cc2c(-c3ccc(Cl)cc3)nn(C)c2s1,-7.3,–,-34%,–,–,KCNQ2 inh confirm=–
COc1ccc(S(=O)(=O)N2CCCCCC2)cc1C(=O)N(C)Cc1ccc(Cl)cc1Cl,-8.5,–,–,–,–,
Cc1ccc(/C=N/NC(=O)c2cc(C3CC3)nc3ccccc23)o1,–,·,·,·,·,
CC(NC(=O)/C(C#N)=C/c1ccc(Cl)c([N+](=O)[O-])c1)c1ccccc1 (stereo unspecified),-11,–,-26%,–,–,KCNQ2 inh confirm=–
CC(C)(C)OC(=O)N1CCC[C@H]1c1nnc(SCc2ccc(Cl)cc2Cl)o1,-7.2,–,–,–,–,
Cc1ccc(C2=NS(=O)(=O)N(C)C(C(=O)NCc3ccccc3)=C2)cc1,–,–,·,·,·,
O=C1OC(c2ccc(Cl)cc2)/C(=C(/O)c2ccccc2)C1=O (stereo unspecified),–,–,·,·,·,
O=C(c1ccccc1)N1CCN(c2ccc(Cl)cc2)CC1,–,·,·,·,·,
O=C(Nc1ccnn1C1CCN(C(=O)c2ccc(F)cc2)CC1)C1CCOC1 (stereo unspecified),–,·,·,·,·,
O=S(=O)(C/C(=C/CO)S(=O)(=O)c1ccccc1)c1ccccc1,-8,–,–,–,–,
